Experimental data published in PubChem BioAssay (NCATS).
Where “and” joins values, the source holds several entries; their conditions need not be identical. Identical values can stand only once. Results filed as inconclusive are left out. Where a call stands in place of a potency, no number is given. Some compounds were tested as several samples or in several runs, with calls that do not always agree. Calls of active or inactive are those of the source. Unless noted, the call rests on the fitted dose curve; in most records, active means well fitted curve in the direction sought with a large enough effect; inconclusive means small, poorly fitted or top-dose-only effect, or another doubt; inactive means no such curve, though single readings can be large; an effect the other way counts as inactive or inconclusive.

Legend:
[1] = Cell Viability - MRC5 (AID 434; calls by dose curve;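 further: potency means the concentration at half of the fitted maximal effect; cells exposed to compound for 40 hours at 37 °C; potency reflects cytotoxicity seen as loss of intracellular ATP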); settings: MRC5 lung fibroblast viability, qHTS
How it was run: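 AC50 values come from Hill-equation fits of intracellular ATP loss, measured by CellTiter-Glo luminescence. Normal lung fibroblasts (MRC5) had 40 hr compound treatment at 37 C, normalized between DMSO and 100 uM tamoxifen.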

[2] = Cellular Toxicity (caspase-3) HepG2 (AID 654);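 further: cells exposed to compound for 16 hours before reading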
How it was run: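 Caspase 3/7 activation is measured as a luminescence increase (aminoluciferin substrate) after 16 h compound exposure of human hepatocarcinoma HepG2 cells. AC50 values are Hill fits, scaled between DMSO baseline and 100 uM tamoxifen stimulation.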

[3] = Cellular Toxicity (caspase-3) H-4-II-E (AID 663); settings: Potency: caspase-3 activation;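 further: cells exposed to compound for 16 hr before readout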
How it was run: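 Caspase 3/7 activation measured by luminescent aminoluciferin substrate cleavage after 16 hr compound treatment of H-4-II-E cells in complete medium. Increase normalized between DMSO (basal) and 100 uM tamoxifen (100%); Hill-equation AC50 from concentration-response.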

[4] = Cellular Toxicity (caspase-3) Hek293 (AID 664); settings: HEK293 caspase-3 activation, DMSO = 0%, 100 µM tamoxifen = 100%; at 92.2 µM (top of the series);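 further: cells exposed to compound for 16 h at 37 °C before readout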
How it was run: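 Concentration-response qHTS: caspase 3/7 activation measured by luminescent aminoluciferin substrate cleavage after 16 h compound exposure of Hek 293 cells. AC50 from Hill equation, with DMSO as basal and 100 uM tamoxifen as 100%.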

[5] = biological target: Cytochrome P450 3A4 (Homo sapiens) (UniProt P08684); assay: qHTS Assay for Inhibitors and Substrates of Cytochrome P450 3A4 (AID 884); further: nearly all actives have a fitted effect of over 50% in size; further: potency means the concentration at half of the fitted maximal effect
How it was run: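 Luminescent readout of luciferin produced by CYP3A4 (20 nM) dealkylation of Luciferin-PPXE, 25 uM (its KM). NADPH-driven reaction ran 60 min at RT after 10 min compound preincubation; data scaled to 57 uM ketoconazole as 100% inhibition.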

[6] = MultiTox-Fluor Cytotoxicity Assay - LYMP1-003 - Live Cells (AID 962);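 further: cells exposed to compound for 16 hours at 37 °C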; further: potency means the concentration at half of the fitted maximal effect
How it was run: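 Live-cell protease activity (GF-AFC substrate, 405/510 nm, 60 min at room temperature) after 16 h, 37 C compound exposure of human lymphoblastoid LYMP1-003 cells; concentration-response fitted to the Hill equation for AC50.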

[7] = Cell Viability - LYMP2-015 (AID 971); further: nearly all actives have a fitted effect of over 55% in size; further: potency means the concentration at half of the fitted maximal effect
How it was run: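 Cytotoxicity readout: decrease in intracellular ATP (CellTiter-Glo luminescence) in 2500 LYMP2-015 lymphoblastoid cells/well after 24 h compound exposure at 37 C. Concentration-response data fitted with the standard Hill equation to give AC50.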

[8] = biological target: Peroxisome proliferator-activated receptor gamma (Homo sapiens) (UniProt P37231); assay: qHTS assay for small molecule agonists of peroxisome proliferator-activated receptor gamma signaling (AID 588536; active means well fitted curve in the direction sought with a large enough effect in the signal ratio, with a control signal flat, not every such curve was filed as active; the % refers to the signal ratio)
How it was run: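 Beta-lactamase reporter read-out: CCF4 fluorescence (ex 405, em 460/530 nm) after 2 h at RT. HEK293 GeneBLAzer cells were treated for 16 h at 37 C. Hill fits gave EC50 and efficacy versus 2 uM rosiglitazone (100%) and DMSO (0%).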

[9] = qHTS assay for small molecule activators of the nuclear factor-kappa B (NF-kB) signaling pathway (AID 651749; active means well fitted activation curve with a large enough effect in the signal ratio; the % refers to the signal ratio); settings: NF-kB-bla ME-180 cells, beta-lactamase FRET ratio, 16 h; stronger effect = higher value
How it was run: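 Activation measured after 16 hr compound treatment at 37C, 5% CO2, of 2,000 ME-180 cells/well stably expressing an NF-kB response element–driven beta-lactamase reporter, via FRET-disruption fluorescence.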

[10] = biological target: Nuclear receptor ROR-gamma (Homo sapiens) (UniProt P51449); assay: qHTS assay for small molecule antagonists of the retinoid-related orphan receptor gamma (ROR-gamma) signaling pathway (AID 651802); further: nearly all actives have a fitted effect of over 60% in size; further: potency means the concentration at half of the fitted maximal effect
How it was run: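 Luminescence (One-Glo, 30 min RT) measured 16 h after compound addition and doxycycline induction at 37C. Reporter: RORE-luciferase under TET-inducible ROR-gamma in CHO cells.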

[11] = qHTS assay for small molecule antagonists of the retinoid-related orphan receptor gamma (ROR-gamma) signaling pathway - cell viability counter screen (AID 720652; active means well fitted curve in the direction sought with a large enough effect in the repeat runs; an effect the other way counts as inactive or inconclusive;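 further: CHO reporter cells with doxycycline-induced ROR-gamma expression; compound exposure lasted 16 hr before ATP read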)
How it was run: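 Cytotoxicity counter screen: intracellular ATP (CellTiter-Glo luminescence) measured in the doxycycline-induced CHO RORE-luciferase reporter line after 16 hr compound exposure at 37 C, 5% CO2.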

[12] = qHTS assay for cell viability of HEK293 cells (AID 743288); settings: ATP luminescence (CellTiter-Glo), 18 h; max response: stronger effect = lower value; further: nearly all actives have a fitted effect of over 50% in size
How it was run: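 Steps: plate 2,000 parental HEK293 cells per well; incubate ≥5 h, 37 C; add compounds in DMSO; incubate 18 h, 37 C; add CellTiter-Glo; wait 30 min at room temperature; read luminescence.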

[13] = Cell Viability - NIH 3T3 (AID 541); settings: NIH 3T3 cell viability, qHTS; activity change, negative = cytotoxicity: at 92.2 µM (top of the series);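 further: cells exposed to compound for 40 hours; nearly all actives have a fitted effect of over 25% in size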; further: potency means the concentration at half of the fitted maximal effect
How it was run: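 Intracellular ATP (CellTiter-Glo luminescence, 20 min at room temperature) measured after 40 hr compound exposure at 37 °C of 1000 NIH 3T3 mouse fibroblasts/well in complete medium; AC50 derived by Hill-equation modelling of qHTS concentration-response curves.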

[14] = Cellular Toxicity (caspase-3) BJ (AID 658); settings: Potency: caspase-3 activation;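 further: cells exposed to compound for 16 hours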
How it was run: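 Caspase-Glo 3/7 luminescence, read 1 hr after reagent at room temperature, in normal BJ fibroblasts exposed 16 hours at 37 °C. AC50 values from Hill-equation concentration-response, scaled between DMSO basal and 10 uM staurosporine as 100%.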

[15] = biological target: Estrogen receptor (Homo sapiens) (UniProt P03372); assay: qHTS assay for small molecule antagonists of estrogen receptor alpha signaling (AID 588513; active means well fitted curve in the direction sought with a large enough effect in the signal ratio, with a control signal flat, not every such curve was filed as active; the % refers to the signal ratio)
How it was run: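 ER-alpha-UAS-bla GripTite HEK 293 cells in 2% charcoal/dextran-treated FBS medium; compounds titrated (1:2, duplicate), then stimulated with 0.5 nM 17-beta-estradiol for 18 h at 37C. CCF4 beta-lactamase fluorescence; Hill-fit IC50 and efficacy.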

[16] = qHTS assay for small molecule antagonists of peroxisome proliferator-activated receptor delta signaling (AID 588535; active means well fitted inhibition curve with a large enough effect in the signal ratio, with a control signal flat, not every such curve was filed as active; the % refers to the signal ratio;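 on max response: cells co-treated with a PPAR-delta agonist as stimulator during compound exposure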); settings: HEK293T PPARd-UAS-bla, beta-lactamase FRET ratio, 18 h; 460 nm channel
How it was run: (§1)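 Titrations were run on PPAR-delta-UAS-bla HEK293T cells in charcoal/dextran-stripped serum, incubated 18 h at 37 C. CCF4 fluorescence (460/530 nm) after 2 h RT; Hill equation yields IC50 and maximal response.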

[17] = biological target: Peroxisome proliferator-activated receptor delta (Homo sapiens) (UniProt Q03181); assay: as above
How it was run: as §1

[18] = qHTS assay for small molecule agonists of the antioxidant response element (ARE) signaling pathway (AID 651741; active means well fitted activation curve with a large enough effect in the signal ratio; the % refers to the signal ratio; further: potency means the concentration at half of the fitted maximal effect)
How it was run: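 Beta-lactamase reporter under ARE control in HepG2 cells, 2,000 per well, was induced by 16 h compound treatment at 37 C. Read-out was fluorescence from LiveBLAzer B/G FRET substrate after 2 h at room temperature.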

[19] = qHTS assay for small molecule agonists of the antioxidant response element (ARE) signaling pathway measured by Nrf2-dependant transcriptional activity - cell viability counter screen (AID 720653; active means well fitted curve in the direction sought with a large enough effect in the repeat runs; an effect the other way counts as inactive or inconclusive; further: potency means the concentration at half of the fitted maximal effect); settings: ARE-bla HepG2 viability, CellTiter-Glo ATP luminescence, 16 h; max response: stronger effect = lower value
How it was run: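 Cytotoxicity counter screen: intracellular ATP quantified by CellTiter-Glo luminescence in the same ARE-bla HepG2 plates, after 16 h compound exposure and a 2 h beta-lactamase substrate step.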

[20] = qHTS assay for small molecule activators of the human pregnane X receptor (PXR) signaling pathway (AID 720659; call rule not given here)

Cytochrome P450 3A4 (Homo sapiens), sequence (P08684 whole entry, looked up): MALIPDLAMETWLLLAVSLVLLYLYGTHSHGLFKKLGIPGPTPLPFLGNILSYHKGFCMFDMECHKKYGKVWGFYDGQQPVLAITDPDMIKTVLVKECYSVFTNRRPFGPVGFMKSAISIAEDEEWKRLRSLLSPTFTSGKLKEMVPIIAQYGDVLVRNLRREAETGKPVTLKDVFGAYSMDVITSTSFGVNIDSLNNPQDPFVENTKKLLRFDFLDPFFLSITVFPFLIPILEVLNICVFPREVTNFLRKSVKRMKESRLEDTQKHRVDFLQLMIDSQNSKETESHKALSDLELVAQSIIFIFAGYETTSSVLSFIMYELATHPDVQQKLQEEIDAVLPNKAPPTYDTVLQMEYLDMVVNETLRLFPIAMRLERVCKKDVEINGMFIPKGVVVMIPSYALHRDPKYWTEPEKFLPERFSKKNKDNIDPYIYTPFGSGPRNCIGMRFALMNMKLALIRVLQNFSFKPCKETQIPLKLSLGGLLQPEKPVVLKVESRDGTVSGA
Peroxisome proliferator-activated receptor gamma (Homo sapiens), sequence (P37231 whole entry, looked up): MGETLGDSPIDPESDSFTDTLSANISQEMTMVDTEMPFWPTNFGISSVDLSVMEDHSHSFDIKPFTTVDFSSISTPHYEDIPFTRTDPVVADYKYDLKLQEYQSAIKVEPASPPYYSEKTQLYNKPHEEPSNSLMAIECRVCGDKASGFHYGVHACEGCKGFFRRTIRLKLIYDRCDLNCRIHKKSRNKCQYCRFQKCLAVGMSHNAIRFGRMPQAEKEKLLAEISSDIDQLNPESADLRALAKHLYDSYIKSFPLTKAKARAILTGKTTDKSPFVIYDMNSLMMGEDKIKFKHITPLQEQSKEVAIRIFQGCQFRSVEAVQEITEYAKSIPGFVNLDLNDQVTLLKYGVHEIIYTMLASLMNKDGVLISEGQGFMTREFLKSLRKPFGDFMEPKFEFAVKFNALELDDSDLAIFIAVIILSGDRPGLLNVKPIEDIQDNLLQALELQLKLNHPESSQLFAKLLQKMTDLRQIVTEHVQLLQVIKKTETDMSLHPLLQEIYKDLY
Peroxisome proliferator-activated receptor delta (Homo sapiens), sequence (Q03181 whole entry, looked up): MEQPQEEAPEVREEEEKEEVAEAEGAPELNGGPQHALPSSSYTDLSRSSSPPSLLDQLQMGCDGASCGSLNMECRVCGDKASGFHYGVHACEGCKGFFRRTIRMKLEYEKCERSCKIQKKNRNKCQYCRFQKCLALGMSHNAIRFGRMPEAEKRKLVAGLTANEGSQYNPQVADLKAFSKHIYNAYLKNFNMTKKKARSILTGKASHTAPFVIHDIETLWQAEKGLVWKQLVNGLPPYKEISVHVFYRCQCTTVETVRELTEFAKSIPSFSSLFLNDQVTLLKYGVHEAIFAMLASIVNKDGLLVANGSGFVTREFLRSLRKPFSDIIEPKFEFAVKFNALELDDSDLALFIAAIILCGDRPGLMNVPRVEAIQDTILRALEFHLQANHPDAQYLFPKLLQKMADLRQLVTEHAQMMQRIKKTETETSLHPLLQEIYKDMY
Nuclear receptor ROR-gamma (Homo sapiens), sequence (P51449 whole entry, looked up): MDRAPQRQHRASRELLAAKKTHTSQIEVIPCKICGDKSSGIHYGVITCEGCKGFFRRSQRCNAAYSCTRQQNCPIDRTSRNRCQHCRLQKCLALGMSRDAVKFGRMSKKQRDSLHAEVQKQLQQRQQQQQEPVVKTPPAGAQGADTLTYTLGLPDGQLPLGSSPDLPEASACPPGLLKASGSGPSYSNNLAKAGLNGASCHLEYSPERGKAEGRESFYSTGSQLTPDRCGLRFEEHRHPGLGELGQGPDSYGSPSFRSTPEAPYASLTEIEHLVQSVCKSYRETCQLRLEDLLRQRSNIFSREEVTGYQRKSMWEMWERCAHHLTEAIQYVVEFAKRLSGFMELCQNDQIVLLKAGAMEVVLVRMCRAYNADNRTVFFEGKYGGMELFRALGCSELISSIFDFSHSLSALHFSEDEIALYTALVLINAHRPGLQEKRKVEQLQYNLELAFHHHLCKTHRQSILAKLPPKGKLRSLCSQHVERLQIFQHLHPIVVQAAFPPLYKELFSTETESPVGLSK
Estrogen receptor (Homo sapiens), sequence (P03372 whole entry, looked up): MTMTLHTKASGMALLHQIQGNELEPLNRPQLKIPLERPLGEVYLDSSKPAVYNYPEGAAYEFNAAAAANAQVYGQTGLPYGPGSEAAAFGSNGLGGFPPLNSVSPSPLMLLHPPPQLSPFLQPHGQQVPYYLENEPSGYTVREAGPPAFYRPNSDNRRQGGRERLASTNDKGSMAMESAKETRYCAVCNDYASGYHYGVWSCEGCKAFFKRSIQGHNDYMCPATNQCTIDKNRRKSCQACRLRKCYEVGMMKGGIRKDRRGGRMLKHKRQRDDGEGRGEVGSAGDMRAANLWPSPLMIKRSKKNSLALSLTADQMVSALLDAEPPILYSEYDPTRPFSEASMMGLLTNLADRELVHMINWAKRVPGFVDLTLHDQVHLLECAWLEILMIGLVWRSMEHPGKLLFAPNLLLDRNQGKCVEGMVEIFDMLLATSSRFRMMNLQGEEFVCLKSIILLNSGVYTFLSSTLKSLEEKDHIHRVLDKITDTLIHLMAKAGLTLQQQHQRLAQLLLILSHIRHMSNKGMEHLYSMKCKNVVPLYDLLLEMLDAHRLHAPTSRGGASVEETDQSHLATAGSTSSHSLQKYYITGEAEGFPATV

## Cc1cc2nc(N)sc2cc1C
[1]
  Potency: > 92 µM (inactive)
[2]
  Potency: inactive
[3]
  Potency: inactive
[4]
  caspase-3 activation: -7.89% (inactive)
[5]
  Potency: 15.8 µM (active)
[6]
  Potency: inactive
[7]
  Potency: inactive
[8]
  outcome: inactive
[9]
  activation: -0.263% (inactive)
[10]
  Potency: inactive
[11]
  Potency: inactive
[12]
  max response: -12.3% (inactive)

## C=Cc1cccc(C)c1
[13]
  activity change, negative = cytotoxicity: 4.07% (inactive)
[14]
  Potency: inactive
[5]
  Potency: inactive
[7]
  Potency: inactive
[15]
  outcome: inactive
[16]
  max response: -23.4%
[17]
  outcome: inactive
[8]
  outcome: inactive
[18]
  Potency: inactive
[10]
  Potency: inactive
[11]
  Potency: inactive
[19]
  max response: 10.9% (inactive)
[12]
  max response: 2.72% (inactive)
[20]
  outcome: inactive

## c1ccc(CSCc2ccccc2)cc1
[13]
  activity change, negative = cytotoxicity: -18.8% (inactive)
[14]
  Potency: inactive
[3]
  Potency: inactive
[4]
  caspase-3 activation: 0.61% (inactive)
[5]
  Potency: inactive
[6]
  Potency: inactive
[7]
  Potency: inactive
[16]
  max response: 13.7%
[17]
  outcome: inactive
[8]
  outcome: inactive
[18]
  Potency: inactive
[9]
  activation: -0.1% (inactive)
[10]
  Potency: inactive
[11]
  Potency: inactive
[20]
  outcome: inactive

## Cc1c2ccccc2c(C)c2c1ccc1ccccc12
[1]
  Potency: 17.9 µM (active)
[13]
  activity change, negative = cytotoxicity: -137% (active)
[14]
  Potency: inactive
[4]
  caspase-3 activation: 2.33% (inactive)
[15]
  outcome: inactive
[18]
  Potency: 10.6 µM (active) and 24.3 µM (active)
[10]
  Potency: 13.3 µM (active)
[19]
  Potency: 44.7 µM (active)
  max response: -7.46% (inactive)

## Brc1cc(Br)c(Oc2cc(Br)c(Br)cc2Br)cc1Br
[13]
  activity change, negative = cytotoxicity: -6.22% (inactive)
[14]
  Potency: inactive
[3]
  Potency: inactive
[5]
  Potency: inactive
[6]
  Potency: inactive
[7]
  Potency: inactive
[15]
  outcome: inactive
[9]
  activation: 3.12% (inactive)
[11]
  Potency: inactive
[19]
  max response: -7.08% (inactive)
[12]
  max response: -23.2% (inactive)
[20]
  outcome: inactive

## Cc1c(N)cccc1Cl
[1]
  Potency: > 92 µM (inactive)
[13]
  activity change, negative = cytotoxicity: -0.783% (inactive)
[2]
  Potency: inactive
[14]
  Potency: inactive
[5]
  Potency: inactive
[6]
  Potency: inactive
[7]
  Potency: inactive
[15]
  outcome: inactive
[16]
  max response: -10%
[17]
  outcome: inactive
[8]
  outcome: inactive
[18]
  Potency: inactive
[9]
  activation: 0.113% (inactive)
[10]
  Potency: inactive
[11]
  Potency: inactive
[20]
  outcome: inactive

## C=CC(=O)OCCCCCCOC(=O)C=C
[1]
  Potency: > 92 µM (inactive)
[13]
  Potency: 7.94 µM (active)
[2]
  Potency: inactive
[6]
  Potency: 50.1 µM (active)
[7]
  Potency: 39.8 µM (active)
[15]
  outcome: inactive
[16]
  max response: 35%
[17]
  outcome: inactive
[8]
  outcome: inactive
[18]
  Potency: 29.8 µM (active)
[19]
  max response: -16.8% (inactive) and -7.99% (inactive)
[20]
  outcome: inactive

## OCC(CBr)(CBr)CBr
[1]
  Potency: > 92 µM (inactive)
[2]
  Potency: inactive
[14]
  Potency: inactive
[3]
  Potency: inactive
[5]
  Potency: inactive
[6]
  Potency: inactive
[7]
  Potency: inactive
[15]
  outcome: inactive
[16]
  max response: 9.08%
[17]
  outcome: inactive
[8]
  outcome: inactive
[18]
  Potency: inactive
[9]
  activation: 0.264% (inactive)
[11]
  Potency: inactive
[19]
  max response: -12.4% (inactive)
[12]
  max response: -19.9% (inactive)
